Source: PubChem BioAssay (National Center for Advancing Translational Sciences (NCATS))
FLuc inh-1: Firefly luciferase inhibition profiling of diverse chemical library using quantitative high-throughput screening; actives 2.5% (n = 76,000); Luciferin 4-monooxygenase (Photinus pyralis), P08659; Potency, µM (top dose mostly 115 µM), usual class: inhibitors; purified P. pyralis luciferase, luminescence, biochemical; AID 1347043, 2019; further: on the % scale 0 is the no-effect control and ±100 the full control effect; nearly all actives have a fitted effect of over 65% in size
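Biochemical qHTS: compound (6-point titration) added to 10uM D-luciferin plus 10uM ATP in Tris acetate pH 7.5 buffer with Mg, Tween-20 and BSA, then purified enzyme at 10nM; light output imaged.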
HEK cytotox: Cytotoxic Profiling in HEK 293 Cell Line of Diverse Libraries Using Quantitative High-Throughput Screening; HEK 293 viability, ATP luminescence (CellTiter-Glo), 48-72 h; Potency, µM (series often up to 115 µM), for the others: at the top dose activity change, negative = cytotoxicity, usual class: inhibitors; actives 6.6% (n = 94,000); AID 1345083, 2018; further: on the % scale 0 is the no-effect control and ±100 the full control effect; nearly all actives have a fitted effect of over 60% in size
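Pintool-delivered compounds were incubated with HEK 293 cells (250 cells/well) at 37 degree Celsius for 48 or 72 hr. ATP-dependent luminescence (CellTiter-Glo) then reported remaining viable cells.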
3T3 cytotox: Cytotoxic Profiling in NIH 3T3 Cell Line of Diverse Libraries Using Quantitative High-Throughput Screening | actives 4.3% (n = 94,000) | Potency, µM (series often up to 96.7 µM), without a hit: at the top dose activity change, negative = cytotoxicity, usual class: inhibitors | NIH 3T3 viability, CellTiter-Glo ATP luminescence, 48-72 h; further: on the % scale 0 is the no-effect control and ±100 the full control effect; nearly all actives have a fitted effect of over 55% in size
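Viability of NIH 3T3 cells after 48 or 72 hr compound treatment at 37 °C was assessed by CellTiter-Glo, with luminescence imaged following a 10 min room-temperature step.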
NPR1 antag: Natriuretic polypeptide receptor (hNpr1) antagonism - Primary qHTS; HEK293 hNpr1 GloSensor cGMP, ANP-stimulated luminescence; Potency, µM (titrated, usually from 46.3 µM), for the others: at the top dose activity change, negative = inhibition, actives largely listed as inhibitors; actives 1.6% (n = 76,000); AID 1347048, 2019; calls by dose curve; further: on the % scale 0 is the no-effect control and ±100 the full control effect; nearly all actives have a fitted effect of over 60% in size
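HEK293 cells stably expressing human Npr1 and cGMP GloSensor pGS-40F, loaded 2 h with 2% GloSensor reagent, given compound 30 min at room temperature. Luminescence read before and 20 min after 0.1 nM hNppA.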
SNCA viab count: GF-AFC viability counterscreen for inhibitors of alpha-synuclein gene (SNCA) expression; HEK-293-SNCA-luc viability, GF-AFC fluorescence, 24 h; Potency, µM (series often up to 57.1 µM), inactives show top-dose activity change, negative = cytotoxicity, actives largely listed as cytotoxic; actives 0.12% (n = 150,000); AID 1671193, 2021;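 further: 0% = DMSO-treated cells and -100% = medium-only wells without cells; nearly all actives have a fitted effect of over 30% in size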
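HEK-293-SNCA-luc cells (1500/well) plated 24 h, then exposed 24 h to a dilution series; GF-AFC added 30 min at 37C, fluorescence 405/540 nm; normalised to medium-only and DMSO wells, Hill fit.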
SNCA expr inhib: Primary qHTS assay for inhibitors of alpha-synuclein gene (SNCA) expression | actives 0.17% (n = 140,000) | Potency, µM (series often up to 57.2 µM), without a hit: at the highest dose activity change, negative = inhibition, hits mostly inhibitors | HEK-293 SNCA-luciferase knock-in, luminescence, 24 h | AID 1671194, 2021;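 further: plate controls were DMSO cells for no effect and cell-free wells for full effect; nearly all actives have a fitted effect of over 45% in size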
FLuc SDR no ATP: Firefly luciferase (FLuc-C-HiBiT) SDR gain of signal screen - without ATP; actives 7.8% (n = 1,300); Potency, µM (titrated, usually from 32.7 µM), for the others: top-dose activation (signal gain), actives largely listed as activators; Purified FLuc-C-HiBiT, Nano-Glo HiBiT luminescence, no ATP; shares compounds with FLuc inh-1; AID 1963318, 2024; further: nearly all actives have a fitted effect of over 55% in size
FLuc SDR ATP: Firefly luciferase (FLuc-C-HiBiT) SDR gain of signal screen - plus ATP | shares compounds with FLuc inh-1 | purified FLuc-C-HiBiT + ATP, HiBiT complementation luminescence | Potency, µM (doses to about 32.7 µM), without a hit: top-dose activation (gain of signal), most hits filed as activators | actives 8.7% (n = 1,300) | AID 1963319, 2024;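 further: signal reports ligand binding via conformational change of the enzyme rather than luciferase catalysis; % of control where 0% means no effect; nearly all actives have a fitted effect of over 55% in size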
FLuc inh-2: Firefly luciferase (FLuc-C-HiBiT) enzymatic inhibition screen - Functional assay. shares compounds with FLuc inh-1. purified FLuc-C-HiBiT enzyme, luciferin luminescence. Potency, µM (titrated, usually from 32.7 µM), for the others: top-dose activity change, negative = inhibition, most hits filed as inhibitors. actives 42% (n = 1,300). AID 1963320, 2024; further: on the % scale 0 is the no-effect control and ±100 the full control effect; nearly all actives have a fitted effect of over 70% in size
* = called active by the depositor; i = inactive; ? = inconclusive; · = no result shown; [ ] = dose if it differs, or a comment. Compounds with a hit are over-represented: about 7.4% of the library has one in this group of screens. Unless noted, the call rests on the fitted dose curve; in most records, active means well fitted curve in the direction sought with a large enough effect; inconclusive means small, poorly fitted or top-dose-only effect, or another doubt; inactive means no such curve, though single readings can be large; an effect the other way counts as inactive or inconclusive. Potency means the concentration at half of the fitted maximal effect.

SMILES | FLuc inh-1 | HEK cytotox | 3T3 cytotox | NPR1 antag | SNCA viab count | SNCA expr inhib | FLuc SDR no ATP | FLuc SDR ATP | FLuc inh-2
Cc1nc2ccc(-c3nc(C4CCOC4)no3)cc2s1 (stereo not given) | 2µM* | ? | ? | ? | -3.5% | -36.7% | 24.9% | ? | 11.1µM*
O=C(NC1CCCCCC1)C1CCN(C(=O)c2ncn3c2COC(c2ccccc2)C3)CC1 (stereo not given) | 12.6µM* | 11.2% | i | -2.3% | -6.2% | 3.7% | 13.3% | ? | 7.85µM*
COc1cccc(-c2ncc3c(n2)OCCN(Cc2ccccc2)C3=O)c1 | 2.82µM* | ? | ? | ? | -2.1%[87.6 µM] | 14.1%[87.6 µM] | 23.6%[49.3 µM] | ? | ?
CN1CC(C(=O)NCc2cccc(Cl)c2)NC1=O (stereo not given) | · | -5.3%[172 µM] | -10.7%[138 µM] | · | 3.2%[12.5 µM] | -1.7%[87.6 µM] | · | · | ·
COCC(=O)Nc1cc(C2CC2)nn1-c1ccccc1 | · | -25.4%[172 µM] | ? | · | 15.0%[87.6 µM] | 26.1%[87.6 µM] | · | · | ·
CN1CC(=O)N(C2CCCNC2)Cc2c1ncnc2N1CCSCC1 (stereo not given) | · | 3.4% | -0.4% | · | 2.8% | 9.3% | · | · | ·
C=CCN1C[C@H]2COc3c(OCC)cccc3[C@H]2N(C(=O)OC)CCC1=O | · | -19.2% | ? | · | · | · | · | · | ·
CC(=O)NC1CCN(C(=O)c2ccc(-c3cccs3)cc2)CC1 | · | 3.4%[172 µM] | -19.4%[138 µM] | · | -2.0%[12.5 µM] | 25.0%[87.6 µM] | · | · | ·
COc1ccc2cc(C3CN(C(=O)CNC(=O)C(C)C)CCO3)ccc2c1 (stereo not given) | 8.91µM* | -25.1% | -19.4% | 3.7% | 1.3% | 63.3% | ? | ? | ?
CC(C)(C)c1ccc(C(=O)Nc2ccc(C(O)[C@H]3COCC(=O)N3Cc3ccccc3)cc2)cc1 (stereo not given in full) | 11.2µM* | ? | 22.4µM* | ? | ? | -15.3% | 15.2% | 10.4% | -15.1%
CC1C=CC2CCCCC2C1CCC1CC(O)CC(=O)O1 (stereo not given) | · | · | · | · | -14.3% | · | · | · | ·
CNC(=O)c1cccc(-c2cnc(Nc3ccc(Cl)cn3)c3c2CCO3)c1 | 3.16µM* | ? | ? | ? | -18.6%[87.6 µM] | 75.3%[87.6 µM] | 18.2%[49.3 µM] | 16.9%[49.3 µM] | ?
COc1ccccc1-c1cccc(CN2CCCC(C(=O)N3CCOCC3)C2)c1 (stereo not given) | · | ? | ? | · | 1.3% | -8.3% | · | · | ·
COc1ccc(-c2cnc(Nc3ccccc3)c3c2CCO3)cn1 | 3.55µM* | ? | ? | ? | -9.9%[87.6 µM] | 96.4%[87.6 µM] | 18.7%[49.3 µM] | 11.8%[49.3 µM] | ?
CNC(=O)c1cc(C2CC2)nc2onc(C3CCCN(C(=O)c4ccccc4C)C3)c12 (stereo not given) | · | 4.6% | -13.0% | · | · | · | · | · | ·
CCOC(=O)C[C@@H]1C[C@@H](C(C)C)[C@H](CNC(=O)c2ccc(C#N)cc2)C=C1C | i | ? | ? | -22.9%[70.6 µM] | ? | ? | · | · | ·
O=C1CCN(C(=O)C2CCC2)c2ccc(F)cc2CN1Cc1ccccc1 | · | ? | -8.2% | · | · | · | · | · | ·
O[C@@H]1CN(CC2CCNCC2)CC[C@H]1c1ccc2ccccc2c1 | i | ? | ? | 2.2% | -14.2% | 17.9% | · | · | ·
Cc1ccc(NC(=O)N2CCCC(c3noc(COc4ccccc4)n3)C2)cc1C (stereo not given) | 3.98µM* | ? | ? | -16.7% | 8.8%[12.5 µM] | 34.4% | 24.8% | 16.3% | 8.81µM*
COc1ccccc1-c1cc(C(=O)NCCN2CCOCC2)nn2cnnc12 | · | i | 1.5%[138 µM] | · | 3.2%[12.5 µM] | -7.7%[87.6 µM] | · | · | ·
COc1ccc(CN2CCNc3cc(Nc4ccccc4)ncc3C2)cn1 | 5.01µM* | 112µM* | 56.2µM* | -16.0%[70.6 µM] | ? | -5.9%[87.6 µM] | 22.1%[49.3 µM] | 15.9%[49.3 µM] | ?
C[C@@H]1CN(c2cc(C3CC3)ncn2)C[C@@]1(O)C1CCC1 | i | ? | -21.9% | 3.2% | -3.2% | 20.1% | · | · | ·
O=C(O)c1cccc(-c2noc(-c3cc([N+](=O)[O-])cc([N+](=O)[O-])c3)n2)c1 | · | · | · | · | · | · | 6.0% | ? | 3.13µM*
CCOc1ccc(-c2cc3c(=O)n(CCNC(=O)c4cccc5[nH]ccc45)ccn3n2)cc1 | 7.94µM* | 22.4µM* | 28.2µM* | -26.6% | -15.4% | 88.1% | ? | ? | 5.56µM*
O=C(Nc1ccc(Cl)cc1)N1CCC(c2nn(-c3ccccn3)c(=O)[nH]2)CC1 | · | -2.5% | -17.8% | · | 15.3% | 2.9% | · | · | ·
SMILES | FLuc inh-1 | HEK cytotox | 3T3 cytotox | NPR1 antag | SNCA viab count | SNCA expr inhib | FLuc SDR no ATP | FLuc SDR ATP | FLuc inh-2
COc1ccc(-c2nc(-c3cccc(C(=O)O)c3)no2)cc1 | · | · | · | · | · | · | 1.11µM* | 0.0031µM* | 0.0025µM*
COc1ccccc1-c1nc(-c2cccc(C(=O)O)c2)no1 | · | · | · | · | · | · | 8.81µM* | 0.007µM* | 0.0062µM*
COc1ccc(NC(=O)C2CCN(C(=O)c3ncn4c3COC(c3ccccc3)C4)CC2)cc1OC (stereo not given) | 5.62µM* | 12.4% | 0.3% | -2.1% | -2.4% | 39.0% | 12.8% | ? | 3.51µM*
CCN1c2cc(C(=O)Nc3ccc(F)c(Cl)c3)ccc2C(=O)N2CCCC21 (stereo not given) | i | ? | ? | -5.3% | -8.2%[12.5 µM] | 32.5% | · | · | ·
Cn1cc(CN2C[C@H](C(=O)Nc3ccc(F)cc3)C[C@H]2c2cccc(C(F)(F)F)c2)cn1 | i | ? | ? | -9.7% | ? | ? | · | · | ·
COc1cccc(CN2CCNc3cc(Nc4cccnc4)ncc3C2)c1 | 11.2µM* | ? | ? | 0.4%[70.6 µM] | -25.4%[87.6 µM] | 19.1%[87.6 µM] | 32.0%[49.3 µM] | 15.1%[49.3 µM] | ?
Cc1ccc(C2Cn3nnc(C(=O)N4CCC(C(=O)NC5CC5)CC4)c3CO2)cc1 (stereo not given) | 10µM* | -4.7% | -17.5% | -3.4% | 13.6% | 104.6% | 12.1% | ? | ?
